AMA1-RON2 inh: inhibitors of Plasmodium falciparum AMA1-RON2 interaction. AlphaScreen AMA1-biotinylated RON2 peptide binding. Potency, µM (highest dose often 58.2 µM), for the others: at the top dose activity change, negative = inhibition, hits mostly inhibitors. 360,000 tested, 0.2% active. AID 720542;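 further: 0% = vehicle wells and -100% = peptide control; nearly all actives have a fitted effect of over 45% in size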
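AMA1 (3D7) with his tag at 25 nM final met compounds first, then biotinylated RON2 peptide at 25 nM; detection used donor plus acceptor beads, 10 µg/mL apiece, read by AlphaScreen after 30 min at room temperature.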
Pf growth 96h: inhibits malaria parasite growth, 96 h; P. falciparum luciferase reporter growth, 96 h; Potency, µM (titrated, usually from 28.7 µM), without a hit: at the top dose activity change, negative = inhibition, usual class: inhibitors; 320,000 tested, 6.9% active; AID 504834
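Two parasite generations (96 h, 37 C, 5% CO2) of compound exposure in infected erythrocytes (0.05% parasitemia, 2% hematocrit). Luciferase-reporter P. falciparum; decreased luminescence indicates inhibited growth, aimed at apicoplast-acting delayed death.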
Pf growth 48h: P. falciparum growth inhibition at 48 hours (one generation). P. falciparum luciferase growth in erythrocytes, 48 h. Potency, µM (highest dose often 28.7 µM), without a hit: top-dose activity change, negative = inhibition, hits mostly inhibitors. 310,000 tested, 5.9% active. AID 504832
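Here the parasites carry a stable luciferase gene and grow inside erythrocytes in Albumax-based RPMI medium with compound for one erythrocytic cycle. Activity is scored as loss of luminescent signal.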
HCV inhibitor: HCV inhibition; Huh7.5.1 HCVcc-Cre infection, luciferase reporter, 44 h; Potency, µM (highest dose often 41.8 µM), inactives show top-dose activity change, negative = inhibition, hits mostly inhibitors; 340,000 tested, 3.4% active; AID 651820
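After 44 h co-culture of compound, cells and HCVcc-Cre (~0.5 moi), substrate is added for 15 min at room temperature and luciferase measured over 15 sec. Cells were seeded at 1,000/well and pre-cultured 4 h.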
* = called active by the depositor; ? = inconclusive; · = not tested or not shown. Hits are enriched below; roughly 11% of the tested compounds scored in any of these assays. The call rests on the fitted dose curve; in most records, active means well fitted curve in the direction sought with a large enough effect; inconclusive means small, poorly fitted or top-dose-only effect, or another doubt; inactive means no such curve, though single readings can be large; an effect the other way counts as inactive or inconclusive. Unless noted, on the % scale 0 is the no-effect control and ±100 the full control effect; potency means the concentration at half of the fitted maximal effect.

SMILES | AMA1-RON2 inh | Pf growth 96h | Pf growth 48h | HCV inhibitor
CCN(CC)c1ccc(/C=N/n2nnnc2N)c(O)c1 | 65% | -10% | 70% | 0%
OCc1ccc2c(c1)c(-c1ccc3c(c1)OCCO3)c(-c1ccccc1)n2-c1ccccc1 | ? | 4.7µM* | ? | ?
CCOc1ccc(S(=O)(=O)N2CCC(C(=O)NCc3ccccc3CN3CCCC3)CC2)cc1 | -8% | 13µM* | 9.3µM* | -30%
O=C(CC1C=Cc2ccccc2N1C(=O)c1ccccc1)c1ccccc1 (stereo not given) | 4% | 0.59µM* | ? | 10µM*
CCOc1cc(CNCc2cccnc2)cc(Br)c1OCC(N)=O | -13% | ? | 1% | 3%
OC(CNC1CCCC1)COc1ccc(-c2ccccc2)cc1 (stereo not given) | -15% | 5% | ? | ?
Cc1cc(C)c(S(=O)(=O)N2CCOC2CNC(=O)C(=O)NCCN2CCOCC2)c(C)c1 (stereo not given) | 6% | 15% | ? | 37%
COc1ccc(NC(=O)c2ccccc2)cc1NS(=O)(=O)c1ccc(F)cc1 | 1% | -19% | 3% | 4%
COCCn1c(NC(=S)NC(=O)C23CC4CC(CC(C4)C2)C3)cc(=O)[nH]c1=O | -7% | 15µM* | ? | 7%
C=CCSc1nc2sc3c(c2c(=O)n1-c1ccccc1)CCN(C)C3 | -9% | 0.59µM* | ? | ?
CCOc1ccc(NCc2nnc(SCC(=O)Nc3cc(C)on3)n2-c2ccc(OC)cc2)cc1 | -3% | ? | 13µM* | -13%
Cc1ccc2nc(C3CCCN(C(=S)Nc4cccc(C)c4C)C3)[nH]c2c1 (stereo not given) | 19% | 17% | -24% | 1.8µM*
COc1ccc(NC(=O)c2ccc(Cl)c(S(=O)(=O)N3CC(C)OC(C)C3)c2)cn1 (stereo not given) | 0% | 10µM* | 8.3µM* | 3.2µM*
O=C(NNC(=O)c1ccncc1)NC1CCCCC1 | 22% | -3% | 50% | 1%
CC(C(=O)Nc1ccc([N+](=O)[O-])cc1Cl)N1CCN(S(=O)(=O)c2cccs2)CC1 (stereo not given) | -16% | ? | 12µM* | ?
COc1ccc(C[C@H]2CN3C(=NC[C@@H]3C(C)C)N2C[C@H](C)NC(=O)c2ccc(C)c(Br)c2)cc1 | -6% | 2.9µM* | ? | -9%
COc1ccc(C(=O)Nc2ccc3ccccc3n2)cc1OC | 4% | ? | 74% | ?
O=C(NCC1CCN(Cc2ccccc2F)CC1)Nc1cccc(Br)c1 | -10% | -1% | ? | -4%
CCN(CC)S(=O)(=O)c1ccc(NC(=O)c2ccc(N3CCCC3=O)cc2)cc1 | 29% | · | · | ?
CC(C)(C)c1nn(-c2ccccc2)c2[nH]c(=O)c(CNCc3ccco3)cc12 | 101% | ? | ? | -29%
COc1cc(NC(=O)CCC(=O)Nc2ccc3nc(N4CCOCC4)cc(C)c3c2)cc(OC)c1OC | -10% | 4% | 34% | ?
Cc1cc(C)c(C)c(OCC(O)CN2CCN(c3ccccn3)CC2)c1 (stereo not given) | -2% | 1% | 14% | -5%
COc1ccc2c(c1)CCC1C2=NN(/C(C)=C/C(C)=O)C1c1cccc(F)c1 (stereo not given) | 21% | -17% | -13% | 11µM*
O=C(/C=C/c1ccc(OCCCF)cc1)NCc1cccc(Cl)c1 | 13% | ? | ? | ?
COc1ccc(CNCc2cc3c(C(C)(C)C)nn(-c4ccccc4)c3[nH]c2=O)cc1 | 68% | · | 0.83µM* | -1%
SMILES | AMA1-RON2 inh | Pf growth 96h | Pf growth 48h | HCV inhibitor
CC(C)(C)OC(=O)N1CCC[C@H]1c1nnc(SCc2ccccc2F)o1 | 9% | ? | ? | 2%
O=[N+]([O-])c1ccccc1-c1ccc(C(=S)N2CCCCC2)o1 | 25µM* | 182% | 136% | ?
COCCN1CC(=O)N2C(c3cccc(C)c3)c3[nH]c4ccccc4c3C[C@H]2C1=O (stereo not given in full) | -4% | 12µM* | 13µM* | 4%
CCOc1ccc2nc(SCC(=O)N(CCOC)c3c(N)n(Cc4ccccc4)c(=O)[nH]c3=O)[nH]c2c1 | -18% | -22% | ? | ?
Cc1ccc2c(c1)Sc1c(ccc3ccccc13)N2 | ? | ? | 62% | 14%
O=C(N[C@@H](c1ccccc1)[C@H](O)c1ccccc1)[C@@H]1CCCN1C(=O)OCc1ccccc1 | -2% | · | · | 19%
